Results taken from PubChem BioAssay (EPA / NIEHS).
Activity calls are given as the source filed them. How the source made its calls: active means hit-call score of the fitted dose curve at least 0.9, where 1 is the maximum; inactive means score below 0.9.

Legend:
[1] = APR_HepG2_NuclearSize_72hr: Apredica 72-hour HepG2 Assay for Nuclear Size (AID 2282925); settings: high-content imaging, actives raise or lower the signal
Outline: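 Compounds (0.39–200 uM, final DMSO 0.5%) were applied to HepG2 for 72 hr. Cells were then formaldehyde-fixed, permeabilized and labelled with Hoechst 33342. Nuclear diameter was quantified from six images per well.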

[2] = ATG_CRE_CIS: Attagene CIS-FACTORIAL HepG2 Assay for human cAMP Responsive Element (CRE) binding protein 3 (AID 2282926); settings: HepG2 CRE cis-reporter, Attagene multiplexed mRNA; actives raise or lower the signal
Outline: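 Induced reporter mRNA from a CRE cis element, measured in HepG2 among many multiplexed units at 24 h. Detection used RT-PCR plus capillary electrophoresis of fluorescent fragments; DMSO served as negative control.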

[3] = target: CCAAT/enhancer-binding protein beta (Homo sapiens) (UniProt P17676); assay: ATG_C_EBP_CIS: Attagene CIS-FACTORIAL HepG2 Assay for human CCAAT/Enhancer Binding Protein (C/EBP) beta (AID 2282927); settings: HepG2 Attagene cis-factorial transcription factor reporter; actives raise or lower the signal
Outline: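 RT-PCR/capillary electrophoresis fluorescence of reporter mRNA, 24 h post-dose, in HepG2 cells carrying transfected cis-promoter reporter units. Bidirectional curve fitting against DMSO baseline captures gain or loss of signal.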

[4] = ATG_CMV_CIS: Attagene CIS-FACTORIAL HepG2 Assay for human CMV (Internal Marker) (AID 2282928); settings: HepG2 CMV promoter reporter, transcription factor profiling; actives raise or lower the signal;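 further: endpoint acts as a background internal control marker rather than a target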
Outline: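 Reporter transcripts from transfected HepG2 cells are isolated after 24 h of chemical dosing, reverse-transcribed and amplified. Fragments labeled with 6-FAM are cut with HpaI and quantified by capillary electrophoresis; DMSO defines baseline.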

[5] = ATG_DR4_LXR_CIS: Attagene CIS-FACTORIAL HepG2 Assay for human Liver X Receptor (LXR), DR4 submotif (AID 2282929); settings: HepG2 Attagene DR4 cis-reporter, mRNA transcription; actives raise or lower the signal
Outline: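 Endogenous factor activity at a DR4 cis-element is read as reporter mRNA in transiently transfected HepG2 cells. Exposure lasts 24 h; transcripts are amplified, fluorescently labelled and sized by capillary electrophoresis, with DMSO as baseline.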

[6] = target: Aryl hydrocarbon receptor (Homo sapiens) (UniProt P35869); assay: ATG_Ahr_CIS: Attagene CIS-FACTORIAL HepG2 Assay for human Aryl Hydrocarbon Receptor (Ahr) (AID 2282930); settings: HepG2 AhR cis-factorial reporter transcription; actives raise or lower the signal
Outline: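 HepG2 cells transiently transfected with cis-element-driven multiplexed reporter transcription units; endogenous transcription factor activity measured as reporter mRNA 24 h after dosing. RT-PCR, 6-FAM labelling, HpaI digestion, capillary electrophoresis; bidirectional fitting versus DMSO baseline.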

[7] = ATG_AP_2_CIS: Attagene CIS-FACTORIAL HepG2 Assay for human Activator Protein 2 (AP-2) (AID 2282932); settings: HepG2 AP-2 cis-reporter, Attagene transcription factor profiling; actives raise or lower the signal
Outline: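 Cells (HepG2) transfected with promoter-driven reporter constructs, treated 24 h. Total RNA reverse-transcribed, reporter cDNA PCR-amplified, FAM-labelled by primer extension, digested, resolved by capillary electrophoresis. Activity fitted both directions versus DMSO.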

[8] = ATG_BRE_CIS: Attagene CIS-FACTORIAL HepG2 Assay for human Bone Morphogenetic Protein (BMP) Response Element (BRE) (AID 2282933); settings: HepG2 BMP response element reporter, Attagene transcription factor profiling; actives raise or lower the signal
Outline: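 Transient MRTU transfection of human HepG2 liver cells; 24 h compound treatment; total RNA isolated, reverse-transcribed, PCR-amplified, 6-FAM labelled, HpaI-cut, capillary electrophoresis. DMSO = negative control/baseline, bidirectional fit.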

[9] = target: Retinoic acid receptor alpha (Homo sapiens) (UniProt P10276); assay: ATG_DR5_RAR_CIS: Attagene CIS-FACTORIAL HepG2 Assay for human Retinoic Acid Receptor Alpha (RARE), DR5 submotif (AID 2282934); settings: HepG2 Attagene cis-factorial RARE DR5 reporter, mRNA; actives raise or lower the signal;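 on AC50: reporter responds to endogenous RAR alpha beta and gamma in HepG2 not RARA alone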
Outline: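 HepG2 cells transiently transfected with multiplexed reporter units under cis (DR5 RARE) promoters, so endogenous transcription factor activity is measured. After 24 h compound exposure, reporter mRNA is quantified by RT-PCR with fluorescent labelling and capillary electrophoresis; bidirectional fitting versus DMSO.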

[10] = target: Transcription factor E2F1 (Homo sapiens) (UniProt Q01094); assay: ATG_E2F_CIS: Attagene CIS-FACTORIAL HepG2 Assay for human E2F Transcription Factor 1 (AID 2282935); settings: HepG2 Attagene cis-reporter, E2F reporter RNA transcripts; actives raise or lower the signal
Outline: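 First, HepG2 cells were transfected with reporter transcription units. Next, they were dosed for 24 h. Then RNA was isolated, converted to cDNA, PCR-amplified, FAM-labeled, HpaI-digested and analyzed by capillary electrophoresis.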

[11] = ATG_E_Box_CIS: Attagene CIS-FACTORIAL HepG2 Assay for human Enhancer Box (E-box) (AID 2282936); settings: HepG2 E-box cis-reporter transcription, actives raise or lower the signal
Outline: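 Endogenous transcription factor activity was sensed in human HepG2 liver cells through transfected cis-promoter reporter units. After 24 h of dosing, total RNA was reverse-transcribed and reporter cDNA resolved by capillary electrophoresis.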

[12] = ATG_M_61_CIS: Attagene CIS-FACTORIAL HepG2 Assay for M61 Transcription Factor (Internal Marker) (AID 2282937); settings: HepG2 Attagene CIS-FACTORIAL M61 internal marker reporter; actives raise or lower the signal
Outline: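 This endpoint serves as an internal background control within a multiplexed HepG2 cis-reporter panel. Cells are exposed for 24 h; reporter mRNA is amplified, fluorescently labelled and sized by capillary electrophoresis, with DMSO as negative control.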

[13] = ATG_EGR_CIS: Attagene CIS-FACTORIAL HepG2 Assay for human Early Growth Response 1 (EGR1) (AID 2282938); settings: HepG2 Attagene CIS-FACTORIAL EGR reporter mRNA; actives raise or lower the signal
Outline: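 HepG2, transient MRTU transfection (cis promoters), 24 h compound. RNA → RT (oligo-dT) → PCR → 6-FAM labelling → HpaI cut → CE fluorescence. Bidirectional fit, DMSO baseline.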

[14] = ATG_M_19_CIS: Attagene CIS-FACTORIAL HepG2 Assay for M19 Transcription Factor (Internal Marker) (AID 2282939); settings: HepG2 Attagene CIS-FACTORIAL M19 internal marker reporter; actives raise or lower the signal
Outline: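 Transfect HepG2 with MRTU reporter library → dose chemical, 24 h → isolate total RNA, reverse-transcribe with oligo(dT) → PCR, 6-FAM label, HpaI cut (2 h, 37 C) → capillary electrophoresis. Bidirectional fit vs DMSO.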

[15] = ATG_ERE_CIS: Attagene CIS-FACTORIAL HepG2 Assay for Estrogen Response Element (ERE) (AID 2282940); settings: HepG2 ERE cis-reporter, Attagene RNA transcript; actives raise or lower the signal
Outline: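 Transient MRTU transfection of human HepG2; cis-element promoters; 24 h dosing; total RNA → RT (oligo dT) → PCR → 6-FAM primer extension → HpaI digest → CE fluorescence. Bidirectional fit, DMSO baseline.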

[16] = ATG_Ets_CIS: Attagene CIS-FACTORIAL HepG2 Assay for human Erythroblast Transformation Specific (ETS) (AID 2282941); settings: HepG2 ETS cis-reporter transcription, actives raise or lower the signal
Outline: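 Bidirectional fit versus DMSO of reporter mRNA signal, detected by RT-PCR and capillary electrophoresis in HepG2 cells transiently transfected with cis-element reporters and dosed 24 h.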

[17] = target: Hepatocyte nuclear factor 3-beta (Homo sapiens) (UniProt Q9Y261); assay: ATG_FoxA2_CIS: Attagene CIS-FACTORIAL HepG2 Assay for human Forkhead box A2 (FOXA2) (AID 2282942); settings: HepG2 cis-reporter transcription factor activity, 24 h; actives raise or lower the signal
Outline: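 Cells: HepG2, transient multiplex reporter transfection. Exposure 24 h. Detection: reporter-specific RT-PCR, fluorescent labelling, restriction digest, capillary electrophoresis. Analysis: bidirectional curve fit, DMSO as negative control.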

[18] = ATG_FoxO_CIS: Attagene CIS-FACTORIAL HepG2 Assay for human Forkhead box O (FoxO) (AID 2282943); settings: HepG2 Attagene cis-reporter, FoxO element, mRNA; actives raise or lower the signal
Outline: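 HepG2 cells transiently transfected with cis-promoter-driven multiple reporter transcription units; 24 h after chemical dosing, reporter mRNA quantified by RT-PCR, fluorescent primer extension, HpaI digestion and capillary electrophoresis. Bidirectional fitting versus DMSO baseline.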

[19] = ATG_GATA_CIS: Attagene CIS-FACTORIAL HepG2 Assay for human GATA Binding Protein (AID 2282944); settings: HepG2 GATA cis-element reporter, Attagene multiplex mRNA; actives raise or lower the signal
Outline: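 Transient MRTU transfection, HepG2, 24 h compound exposure. Total RNA → oligo(dT) RT → PCR → 6-FAM primer extension → HpaI cut → CE. Bidirectional fit vs DMSO.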

[20] = ATG_AP_1_CIS: Attagene CIS-FACTORIAL HepG2 Assay for human Activator Protein 1 (AP-1) (AID 2282931); settings: HepG2 Attagene cis-factorial AP-1 reporter mRNA; actives raise or lower the signal
Outline: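 Fluorescence of labelled PCR fragments separated by capillary electrophoresis gives reporter mRNA levels. HepG2 with transfected cis-regulated reporter units, 24 h exposure; DMSO serves as baseline for bidirectional curve fits.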

Measured: AC50

Chain of Aryl hydrocarbon receptor (Homo sapiens) (P35869 whole entry, looked up): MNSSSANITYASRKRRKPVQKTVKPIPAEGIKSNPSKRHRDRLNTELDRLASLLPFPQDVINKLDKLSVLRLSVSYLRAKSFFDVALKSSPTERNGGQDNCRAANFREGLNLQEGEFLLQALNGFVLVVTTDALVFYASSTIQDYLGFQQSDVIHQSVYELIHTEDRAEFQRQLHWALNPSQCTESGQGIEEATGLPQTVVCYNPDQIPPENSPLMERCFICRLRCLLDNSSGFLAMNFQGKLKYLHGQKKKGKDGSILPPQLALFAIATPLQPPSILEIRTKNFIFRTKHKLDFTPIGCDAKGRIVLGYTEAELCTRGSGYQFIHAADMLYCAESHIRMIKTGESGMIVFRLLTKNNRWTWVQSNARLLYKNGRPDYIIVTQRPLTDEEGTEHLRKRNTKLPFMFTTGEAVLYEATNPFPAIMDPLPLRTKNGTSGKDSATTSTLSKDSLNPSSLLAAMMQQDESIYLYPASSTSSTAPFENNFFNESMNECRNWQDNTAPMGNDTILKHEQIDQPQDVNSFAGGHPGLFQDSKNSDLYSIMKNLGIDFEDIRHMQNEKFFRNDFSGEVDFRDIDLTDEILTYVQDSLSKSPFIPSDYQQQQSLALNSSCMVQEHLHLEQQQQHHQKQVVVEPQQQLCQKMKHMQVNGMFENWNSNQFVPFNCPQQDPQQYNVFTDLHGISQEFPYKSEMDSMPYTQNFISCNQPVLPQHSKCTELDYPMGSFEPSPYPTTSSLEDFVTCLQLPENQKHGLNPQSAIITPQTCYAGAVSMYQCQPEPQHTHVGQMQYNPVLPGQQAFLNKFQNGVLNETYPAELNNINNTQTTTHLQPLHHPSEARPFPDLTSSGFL
Chain of Hepatocyte nuclear factor 3-beta (Homo sapiens) (Q9Y261 whole entry, looked up): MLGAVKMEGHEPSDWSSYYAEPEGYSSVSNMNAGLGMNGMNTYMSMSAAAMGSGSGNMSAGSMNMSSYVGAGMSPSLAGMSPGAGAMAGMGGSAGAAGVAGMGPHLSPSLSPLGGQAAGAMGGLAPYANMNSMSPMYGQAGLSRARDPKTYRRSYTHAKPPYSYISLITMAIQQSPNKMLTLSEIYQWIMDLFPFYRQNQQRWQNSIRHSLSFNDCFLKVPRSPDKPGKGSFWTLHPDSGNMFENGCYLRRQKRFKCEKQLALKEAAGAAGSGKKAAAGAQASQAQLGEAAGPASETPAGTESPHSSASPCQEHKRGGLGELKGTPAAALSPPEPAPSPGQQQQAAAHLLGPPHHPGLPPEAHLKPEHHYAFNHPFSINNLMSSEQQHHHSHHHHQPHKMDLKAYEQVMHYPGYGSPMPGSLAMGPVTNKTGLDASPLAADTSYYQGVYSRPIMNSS
Chain of Retinoic acid receptor alpha (Homo sapiens) (P10276 whole entry, looked up): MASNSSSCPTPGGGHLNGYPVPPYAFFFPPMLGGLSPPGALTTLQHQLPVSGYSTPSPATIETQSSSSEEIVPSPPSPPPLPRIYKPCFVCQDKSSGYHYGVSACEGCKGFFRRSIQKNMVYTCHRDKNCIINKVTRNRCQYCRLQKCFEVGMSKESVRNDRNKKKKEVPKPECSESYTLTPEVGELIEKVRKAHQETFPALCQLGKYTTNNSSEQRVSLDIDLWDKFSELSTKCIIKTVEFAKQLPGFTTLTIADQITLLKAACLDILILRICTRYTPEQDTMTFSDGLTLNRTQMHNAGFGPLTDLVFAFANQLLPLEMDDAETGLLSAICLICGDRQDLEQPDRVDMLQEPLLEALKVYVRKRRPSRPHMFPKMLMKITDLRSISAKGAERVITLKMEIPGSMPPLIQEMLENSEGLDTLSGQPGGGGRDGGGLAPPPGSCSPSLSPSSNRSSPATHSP
Chain of Transcription factor E2F1 (Homo sapiens) (Q01094 whole entry, looked up): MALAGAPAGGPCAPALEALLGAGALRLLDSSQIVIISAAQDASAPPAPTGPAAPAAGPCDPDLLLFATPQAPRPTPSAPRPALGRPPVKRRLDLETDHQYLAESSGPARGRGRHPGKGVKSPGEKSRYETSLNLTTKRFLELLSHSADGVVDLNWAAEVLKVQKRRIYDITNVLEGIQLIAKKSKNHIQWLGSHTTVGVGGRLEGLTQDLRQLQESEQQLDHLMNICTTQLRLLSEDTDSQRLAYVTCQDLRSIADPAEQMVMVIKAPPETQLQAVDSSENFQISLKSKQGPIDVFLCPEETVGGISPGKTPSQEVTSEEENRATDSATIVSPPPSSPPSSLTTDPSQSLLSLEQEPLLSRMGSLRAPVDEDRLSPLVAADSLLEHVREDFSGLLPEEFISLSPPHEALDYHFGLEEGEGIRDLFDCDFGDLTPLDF
Chain of CCAAT/enhancer-binding protein beta (Homo sapiens) (P17676 whole entry, looked up): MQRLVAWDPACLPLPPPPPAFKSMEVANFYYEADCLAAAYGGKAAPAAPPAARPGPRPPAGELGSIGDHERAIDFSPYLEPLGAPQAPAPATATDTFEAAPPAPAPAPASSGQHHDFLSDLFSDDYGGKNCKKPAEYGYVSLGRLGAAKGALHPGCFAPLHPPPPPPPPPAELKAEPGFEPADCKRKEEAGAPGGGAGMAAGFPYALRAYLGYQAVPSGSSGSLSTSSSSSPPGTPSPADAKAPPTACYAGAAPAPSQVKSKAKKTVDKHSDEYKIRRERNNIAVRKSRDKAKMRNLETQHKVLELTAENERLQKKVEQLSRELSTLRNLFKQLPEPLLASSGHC

CCCN(CC)CC1COC2(CCC(C(C)(C)C)CC2)O1 (stereo unspecified)
active: [2] 13.6 µM | [4] 17.8 µM | [6] 26.1 µM | [8] 22.2 µM | [9] 2.75 µM | [13] 15 µM | [17] 16.9 µM
not listed: [20]
inactive: all other assays above

Nc1c(Cl)c(F)nc(OCC(=O)O)c1Cl
not listed: [18]
inactive: all other assays above

N#Cc1c(Cl)cccc1Cl
not listed: [9] | [18]
inactive: all other assays above

CNC(=O)Oc1cccc2ccccc12
active: [4] 50 µM | [6] 6.71 µM | [8] 23.6 µM | [11] 9.92 µM | [15] 50 µM
not listed: [13] | [18]
inactive: all other assays above

CCSC(=O)N1CCCCCC1
inactive: all assays above

Cc1cc(C)nc(Nc2ccccc2)n1
active: [2] 7.42 µM | [3] 6.27 µM | [8] 27 µM | [13] 50 µM
not listed: [20]
inactive: all other assays above

COC(=O)c1c(C(F)F)nc(C(F)(F)F)c(C2=NCCS2)c1CC(C)C
active: [2] 9.92 µM | [3] 0.682 µM | [5] 26.2 µM | [6] 50 µM | [8] 50 µM | [11] 9.92 µM | [15] 13.8 µM | [19] 88.5 µM
not listed: [18]
inactive: all other assays above

CC1(C)CON(Cc2ccccc2Cl)C1=O
active: [15] 50 µM
not listed: [13] | [18]
inactive: all other assays above

COc1ccc(-c2ccccc2)cc1NNC(=O)OC(C)C
active: [4] 13.5 µM | [8] 2.32 µM
not listed: [6] | [13] | [20]
inactive: all other assays above

CC(C)NC(=O)N1CC(=O)N(c2cc(Cl)cc(Cl)c2)C1=O
active: [6] 4.87 µM | [15] 20.6 µM
not listed: [9] | [13] | [18] | [20]
inactive: all other assays above

CC(C)=CC1C(C(=O)OCc2coc(Cc3ccccc3)c2)C1(C)C (stereo unspecified)
active: [2] 13.2 µM | [5] 73.6 µM | [8] 15.5 µM | [9] 8.01 µM | [15] 13.1 µM
not listed: [18] | [20]
inactive: all other assays above

CO/N=C(/C1=NOCCO1)c1ccccc1Oc1ncnc(Oc2ccccc2Cl)c1F
active: [2] 0.858 µM | [3] 0.794 µM | [20] 0.481 µM | [8] 0.918 µM
not listed: [6] | [9] | [13] | [18]
inactive: all other assays above

N#Cc1c[nH]cc1-c1cccc2c1OC(F)(F)O2
active: [2] 10.8 µM | [3] 8.24 µM | [4] 29 µM | [5] 1.19 µM | [7] 13.5 µM | [8] 22.2 µM | [15] 5.84 µM | [16] 29 µM
not listed: [6] | [9] | [13]
inactive: all other assays above

O=P(O)(O)CCCl
not listed: [13] | [18] | [20]
inactive: all other assays above
